Test results from PubChem BioAssay AID686971 (National Center for Advancing Translational Sciences (NCATS), 2013).
The campaign covered roughly 360,000 compounds. About 7,500 (2.1%) were called active. Roughly 8% stayed inconclusive and do not appear here. Many of the other results were omitted from the sample, so actives are more common in it than they were. A number with no mark means an inactive call. Calls come from the whole dose curve; as a rule, active = well fitted cell-killing curve with a large enough effect; inconclusive = small, poorly fitted or top-dose-only effect, or effect the other way, or another doubt; inactive = no such curve, though single readings can be large or run the other way.

Test: qHTS for induction of synthetic lethality in tumor cells producing 2HG: qHTS for the HT-1080-IDH1KD cell line;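 for activity, negative = toxicity: 0% = DMSO wells and -100% = cell-free medium wells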
Settings: HT-1080 IDH1 knockdown viability, ATP luminescence, 48 h; series mostly up to 46.1 µM; activity, negative = toxicity: at the top concentration
Outline: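 Assay cells: HT-1080 with IDH1 knockdown, 750 per well, RPMI/5% FBS. Exposure: 48 h at 37 °C following 2 h pre-incubation. Read: CellTiter-Glo luminescence; fitted concentration-response, curve class assigned.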
Potency is the fitted concentration of half-maximal effect.

Structure (SMILES)	activity, negative = toxicity	Potency
COc1cc(C#Cc2ccc3cc(CCCO)oc(=O)c3c2)cc(OC)c1		2.06 µM (active)
COc1ccc(C(=O)N2CCCCC2c2cc(C(=O)Nc3ccccc3)no2)cc1 (centres undefined)	0%	
O=C(CCC(=O)OCc1ccc(Cl)cc1)Nc1ccccc1	0.564%	
CC(=O)Oc1ccc(Cn2c(C)c(C(=O)NCc3ccc(C#N)cc3)sc2=O)cc1	-23%	
N#CC1(Nc2ccc3c4c(cccc24)CC3)CCCCC1	-19.4%	
CCOC(=O)c1cc(-c2sc(NC(=O)c3ccccc3)nc2C)n(CCO)n1	-19.1%	
CC1(C(=O)NS(=O)(=O)Cc2cccc(Cl)c2)CCN1C(=O)Cc1ccc(Cl)cc1Cl (centres undefined)	9.54%	
CCC(C)CN1C(=O)CSCC1(C)C(=O)NCc1ccccc1 (centres undefined)	24.8%	
O=C(COC(=O)COc1cc(Cl)c(Cl)cc1Cl)NC1CC1	0.578%	
OC[C@@H]1CN(Cc2cccs2)C[C@H](n2cnc3c(NC4CCCC4)ncnc32)O1	-0.119%	
COc1ccc(OC)c(Cc2nnc(CCC(=O)NC3CCCC3)o2)c1	11.3%	
CCn1c(SCc2ccccc2)nc2cc(OC)c(OC)cc2c1=O	-15.2%	
COc1ccc(/C=C(\C#N)c2c[nH]c3ccccc23)cc1		0.731 µM (active)
CCN(CC)c1ccc(NC(=O)c2ccc(Cl)nc2)cc1		7.31 µM (active)
CCCCN(C=O)c1c(CC)nc2c(OCc3ccccc3C(=O)OC)cccn12	-11.3%	
O=C(CSc1nc(Nc2ccccc2)nc(N2CCOCC2)n1)Nc1cc(Cl)ccc1O		18.4 µM (active)
CNc1cncc(-c2cccc(C(=O)N3CCOCC3)c2)n1	7.17%	
CCCOc1cccc(C(=O)NCCCNC(=O)c2cccnc2)c1	0.556%	
Cc1cccc(NC(=O)c2nc[nH]c2C(=O)NCC(=O)OCc2ccccc2)c1	6.4%	
CC(C)[C@H](NC(=O)N1CC(=O)Nc2ccccc21)C(=O)N[C@@H](Cc1c[nH]c2ccccc12)C(=O)O	-0.456%	
CCOc1ccc(OCc2ccc(C(=O)Nc3cccc(C)n3)o2)cc1	2.75% [at 9.24 µM]	
COc1ccc(NC(=O)CCNC(=O)Cn2cnc3sc4c(c3c2=O)CCCC4)cc1OC	1.16%	

Structure (SMILES)	activity, negative = toxicity	Potency
CCCNC(=O)C1CC(=O)N(c2ccc(OCc3ccccc3)cc2)C1 (centres undefined)	-6.41%	
Cc1sc2ccccc2c1CNC[C@H]1O[C@@H](n2ccc(=O)[nH]c2=O)[C@H](O)[C@@H]1O	14.3%	
CC(=O)NC(c1ccccc1)c1nc(-c2cccc(C(C)C)c2)cs1 (centres undefined)	-0.585%	
COc1ccc2c(c1)C(C)=CC(C)(C)N2C(=O)CNCc1ccc2c(c1)OCO2		8.91 µM (active)
COc1cccc(C(=O)Nc2nnc(S(=O)(=O)N3CCCCC3)s2)c1	-13%	
Cc1ccccc1S(=O)(=O)NC(=O)C1(C)CCN1C(=O)Cc1ccc(Cl)cc1Cl (centres undefined)	26.8%	
CCNC(=O)C1(C)CCN(Cc2ccc(C(=O)OCC)o2)C1 (centres undefined)	1.14%	
Cc1cccc(CNC(=O)c2sc(=O)n(Cc3ccccc3C)c2C)c1	-6.96%	
CCNC(=O)C1CCCN(C(=O)c2ccc(OC)cc2OC)CC1 (centres undefined)	10.3%	
O=C(Cn1c(NCCO)nc2ccccc21)c1ccc(Cl)cc1Cl		20.6 µM (active)
CC1(C(=O)NS(=O)(=O)c2ccc3ccccc3c2)CCN1C(=O)C1(c2ccc(Cl)cc2)CCC1 (centres undefined)	23.1%	
O=S1(=O)CC(N2CCN(c3ccccn3)CC2)CN1Cc1ccc(F)cc1 (centres undefined)	12.9%	
C#Cc1cc(N2CCN(C(=O)c3ccoc3)CC2)n2nc(-c3cccc(Cl)c3)cc2n1		9.2 µM (active)
CCC(C(=O)OCC(=O)Nc1c(Cl)cc(Cl)cc1Cl)c1ccccc1 (centres undefined)	-0.177%	
CCC(CO)Oc1cc(NCc2ccccc2)c2ncn(C3CCCC3)c2c1 (centres undefined)	-20.2%	
Cc1cccc(NC(=O)C(C)SCc2ccccc2)c1 (centres undefined)	-0.037%	
COc1ccccc1CC1(C)C(=O)Nc2ccc(OC(F)(F)F)cc21 (centres undefined)	-43.7%	
CCOC(=O)C1=CC[C@@H](c2ccccc2)N(S(=O)(=O)c2ccc(C)cc2)[C@H]1c1cccc(OC)c1	4.62%	
O=S(=O)(Nc1ccc(O)c2ccccc12)c1ccc(OC(F)(F)F)cc1		20.6 µM (active)
CCOC(=O)c1cc2cc(OC)ccc2n1C1CCN(C)CC1	-23.1%	
O=[N+]([O-])c1c(NCCO)cc(Sc2nc3ccccc3s2)c2nonc12		3.16 µM (active)
O=[N+]([O-])c1ccc(C=NN=Cc2ccc([N+](=O)[O-])cc2)cc1	10.6%	

Structure (SMILES)	activity, negative = toxicity	Potency
Cc1cccc2cc3c(N)c(C(=O)N4CCCc5ccccc54)sc3nc12		2.31 µM (active)
COc1ccc(COC[C@H](CC(C)C)N2CCN(C(=O)c3cccc(C(F)(F)F)c3)CCC2=O)cc1	-17.8%	
CCOC(=O)N1CCN(C(=O)c2ccc(S(=O)(=O)Nc3cccc(C(F)(F)F)c3)cc2)CC1	-0.977%	
O=C(Nc1ccccc1)c1ccccc1OCc1ccccc1	21%	
CCc1ccc(CNC(=O)C2CC(=O)N(CCc3ccc(C)cc3)C2)cc1 (centres undefined)	-11.8%	
Cc1ccc(C(=O)N/C(=C/c2ccc(-c3cccc([N+](=O)[O-])c3)o2)C(=O)NCCCN(C)C)cc1		14.6 µM (active)
CCCCc1nc2ccc(F)cc2cc1C	14%	
CC(C)Nc1ncnc2c1ncn2[C@H]1CN(Cc2ccncc2)C[C@@H](CO)O1	8.01%	
O=C(CC(CC(=O)c1ccccc1)c1ccco1)c1ccccc1	0.921%	
Cc1cc(C)c2c(=O)n3c(nc2c1)C(CC(C)C)NC(=O)c1cc2ccccc2cc1-3 (centres undefined)	-0.851%	
CC1(C)CCSC(/C=C/c2ccccc2)=N1		25.9 µM (active)
CC1=CC(C)(C)NC(=S)N1NC(=O)c1ccccc1Cl	6%	
Cc1ccc(C(=O)N/N=C/c2cccc3ccccc23)cn1	6.84%	
Cc1csc(SCC(=O)Nc2ccc(C)c(S(=O)(=O)N(C)C)c2)n1	-1.02%	
CC(=O)Nc1ccc(C=Cc2ccc([N+](=O)[O-])cc2)cc1	6.94%	
CCc1nc2ccc(C(=O)N3CCC(O)(Cc4ccccc4)CC3)cn2c1N(C)C(=O)Cc1ccccc1	18.8%	
Cc1ccc(OCC(=O)Nn2cnc3ccccc32)cc1	-17.9%	
CCOCCCn1c(NN)nc2ccccc2c1=O	4.05%	
Cc1cc(C)nc(S/C=C/C(=O)c2ccccc2)n1		3.66 µM (active)
CCn1c(/C=C/c2ccc([N+](=O)[O-])o2)nc2ccccc2c1=O		2.59 µM (active)
